BAP1 inh: inhibitors of BAP1 deubiquitinase, primary screen, biochemical, Ub-AMC fluorescence, kinetic; Ubiquitin carboxyl-terminal hydrolase BAP1 (Homo sapiens), Q92560; recombinant BAP1, Ub-AMC hydrolysis fluorescence kinetic; stronger effect = lower value; hit rate 0.48% among 72,000; calls only at 20 µM;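 active = activity remaining at or below 50% of control, provided the compound also passes the data quality filters; inactive = the rest, including low values that fail the filters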;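 also: 100% = DMSO wells rate and 0% = substrate alone blank rate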
Cdc25B block: inhibitors of Cdc25B phosphatase catalytic domain, primary screen, biochemical, OMFP fluorescence | recombinant Cdc25B, OMFP fluorescence Ex485/Em525 | inhibition, %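 (compounds tested at 10 µM final in the well)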 | hit rate 0.1% among 65,000 | M-phase inducer phosphatase 2 (Homo sapiens), P30305 | AID 368, 2006; in the data active = inhibition above about 50%
TNAP act DEA: human TNAP enzyme activators, primary screen, biochemical, luminescent, intermediate phosphate acceptor level | AID 813, 2007 | purified TNAP, CDP-star luminescence, 100 mM DEA, 30 min; stronger effect = higher value; scale: 0 levamisole-inhibited, 1 vehicle-only enzyme | 64,000 tested, under 10 active | Alkaline phosphatase, tissue-nonspecific isozyme (Homo sapiens), P05186 | activation factor at 20 µM;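 active = activation factor of at least 2 at 20 µM, relative to controls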
HePTP inhibitor: inhibitors of human HePTP phosphatase, primary screen, biochemical, absorbance, leukemia target. recombinant HePTP phosphatase activity, OD absorbance. Tyrosine-protein phosphatase non-receptor type 7 (Homo sapiens), P35236. hit rate 0.64% among 110,000. inhibition, % at 20 µM. AID 521, 2006; in the data active = inhibition above about 50%;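 also: plate controls were vehicle for no effect and reference inhibitor for full effect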
E coli RNAP: E. coli RNAP inhibitors, biochemical; DNA-directed RNA polymerase subunit beta (Escherichia coli (strain K12)), P0A8V2; E. coli RNA polymerase, fluorescence transcription assay; inhibition, %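 (tested at 10 µM)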; hit rate 0.2% among 62,000; AID 559, 2006; in the data active = inhibition above about 20%;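 also: 0% = enzyme without compound and 100% = no enzyme blank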
Target sequence (P0A8V2 whole entry, looked up): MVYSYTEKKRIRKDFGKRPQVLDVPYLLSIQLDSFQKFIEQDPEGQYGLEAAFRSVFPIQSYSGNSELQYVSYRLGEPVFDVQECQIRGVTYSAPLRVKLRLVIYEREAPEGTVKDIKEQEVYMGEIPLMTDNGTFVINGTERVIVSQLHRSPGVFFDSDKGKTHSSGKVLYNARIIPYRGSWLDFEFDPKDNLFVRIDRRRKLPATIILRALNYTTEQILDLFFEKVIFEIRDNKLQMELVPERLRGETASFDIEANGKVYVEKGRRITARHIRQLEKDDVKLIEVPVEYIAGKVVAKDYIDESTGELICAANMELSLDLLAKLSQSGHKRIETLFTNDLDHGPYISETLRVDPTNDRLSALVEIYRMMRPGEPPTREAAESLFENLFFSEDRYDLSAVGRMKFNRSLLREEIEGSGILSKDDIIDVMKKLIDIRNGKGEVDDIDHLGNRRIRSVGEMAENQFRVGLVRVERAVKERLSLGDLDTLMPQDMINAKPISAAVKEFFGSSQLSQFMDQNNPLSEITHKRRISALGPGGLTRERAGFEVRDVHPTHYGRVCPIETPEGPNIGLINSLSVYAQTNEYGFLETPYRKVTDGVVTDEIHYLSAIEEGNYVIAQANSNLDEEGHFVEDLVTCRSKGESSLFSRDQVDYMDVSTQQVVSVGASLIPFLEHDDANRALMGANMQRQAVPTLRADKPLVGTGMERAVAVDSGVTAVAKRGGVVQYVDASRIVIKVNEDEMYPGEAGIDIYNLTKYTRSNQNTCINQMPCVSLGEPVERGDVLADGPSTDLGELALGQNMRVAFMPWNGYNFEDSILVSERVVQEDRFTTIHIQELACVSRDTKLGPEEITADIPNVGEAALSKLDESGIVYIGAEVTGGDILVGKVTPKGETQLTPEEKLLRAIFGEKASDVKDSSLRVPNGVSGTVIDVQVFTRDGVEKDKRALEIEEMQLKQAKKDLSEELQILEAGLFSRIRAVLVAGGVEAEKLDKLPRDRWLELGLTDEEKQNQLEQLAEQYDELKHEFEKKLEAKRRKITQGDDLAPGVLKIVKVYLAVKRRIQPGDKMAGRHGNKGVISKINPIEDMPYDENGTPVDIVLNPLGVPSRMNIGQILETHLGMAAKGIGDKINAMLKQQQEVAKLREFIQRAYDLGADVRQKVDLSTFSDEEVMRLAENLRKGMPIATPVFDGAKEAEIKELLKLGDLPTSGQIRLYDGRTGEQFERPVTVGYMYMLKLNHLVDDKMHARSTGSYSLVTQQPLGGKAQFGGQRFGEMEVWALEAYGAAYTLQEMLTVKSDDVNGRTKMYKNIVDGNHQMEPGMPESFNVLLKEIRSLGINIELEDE
DUSP1 inh: MKP-1 phosphatase inhibitors, primary screen, biochemical, in vitro; hit rate 0.15% among 65,000; inhibition, %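 (compounds tested at a single concentration somewhere between 10 and 100 µM)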; recombinant MKP-1, OMFP hydrolysis fluorescence; Dual specificity protein phosphatase 1 (Homo sapiens), P28562;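 active = inhibition above about 50%, limit read from the data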;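 also: 0% = DMSO max control wells and 100% = wells with enzyme stopped by NaOH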
* = called active by the depositor; i = inactive; · = no result given; + = active, no number. A selection: hits, their analogues and other compounds. The true share with any hit is near 1%.

SMILES | BAP1 inh | Cdc25B block | TNAP act DEA | HePTP inhibitor | E coli RNAP | DUSP1 inh
O=C(O)c1cc(-c2cccc(Cl)c2)nc2ccccc12 | · | · | · | 104* | · | ·
CCCCOC(=O)c1cccc(NC(=O)c2ccc(F)cc2)c1 | i | · | · | · | · | ·
CCc1cccc(NC(=O)c2cnccn2)c1 | · | · | · | -10 | · | ·
C=CCN1C(=O)/C(=C\c2ccc([N+](=O)[O-])o2)C(=O)NC1=S | · | · | · | 103* | · | ·
O=S1(=O)C=C(Sc2nc3cc(Cl)ccc3o2)c2ccccc21 | i | -2 | 1 | 3 | 40* | 1
COc1ccc(C(=O)CSC2=C(C#N)C3(CCCCC3)C(C#N)=C(N)N2)cc1 | i | -21 | 0.8 | -3 | 3 | -18
c1ccc(SCc2nc(-c3ccncc3)no2)cc1 | · | 5 | 0.9 | 12 | -5 | 74*
O=C(NC(NC(=O)c1ccco1)c1ccc(Br)cc1)c1ccco1 | · | · | · | 104* | · | ·
O=C(/C=C/c1ccc(Cl)cc1)Nc1cccc([N+](=O)[O-])c1 | · | · | · | 18 | · | ·
O=C(Nc1ccccc1C(=O)Nc1ccc(Cl)cc1)c1ccco1 | · | · | · | 103* | · | ·
O=C(O)C1C2CCC(O2)C1C(=O)NCc1ccncc1 (stereo not drawn) | i | -9 | 1 | -8 | 3 | -19
N#C/C(=C(/O)CSc1nnc(Cc2cccs2)n1C1CCCCC1)c1nc2ccccc2[nH]1 | · | 0 | 1 | -2 | 4 | 52*
CN(C(=S)Nc1ccccc1)c1ccccc1 | · | · | · | 102* | · | ·
O=C(c1ccc(Cl)cc1)C(Sc1nnnn1-c1ccccc1)c1ccc([N+](=O)[O-])cc1 (stereo not drawn) | · | · | · | -10 | · | ·
O=C(NC(NC(=S)Nc1ccc(Br)cc1)C(Cl)(Cl)Cl)c1ccccc1F (stereo not drawn) | · | · | · | 103* | · | ·
Cc1nn(-c2ccccc2)c2sc(C(=O)OCN3C(=O)c4ccccc4C3=O)cc12 | + | -2 | 1 | 0 | 7 | 4
Cc1[nH]c2c(Cl)cccc2c(=O)c1CN1CCCC1 | i | 63* | 1 | -3 | 7 | -2
COc1ccc2c(c1)-c1ccccc1S(=O)(=O)N2C(C)=O | i | -3 | 1 | -5 | 29* | -2
Cc1ccc(NC(=O)Cn2cnc3c(cnn3C(C)(C)C)c2=O)cc1 | i | -14 | 1 | 3 | 22* | 1
O=C(NCCN1CCOCC1)c1cc(-c2ccc(Br)cc2)nc2ccccc12 | · | · | · | 104* | · | ·
COCCNC(=O)/C(=C/c1ccco1)NC(=O)c1ccc(OC)cc1 | · | · | · | 4 | · | ·
O=C(NCCN1CCOCC1)c1cc(-c2ccc(Cl)cc2)nc2ccccc12 | · | · | · | 5 | · | ·
CCOc1ccccc1N1CCN(C(=O)c2cccc(F)c2)CC1 | · | · | · | 103* | · | ·
O=C(O)c1ccc2c(c1)C1C=CCC1C(c1cccc([N+](=O)[O-])c1)N2 (stereo not drawn) | · | · | · | 102* | · | ·
CC(C)(C)n1ncc2c(=O)n(CC(=O)Nc3ccc4c(c3)OCO4)cnc21 | i | -3 | 1 | -9 | 8 | 0
SMILES | BAP1 inh | Cdc25B block | TNAP act DEA | HePTP inhibitor | E coli RNAP | DUSP1 inh
Cc1nc(NC(=O)c2ccccc2)sc1-c1csc(Nc2ccc(N)cc2)n1 | · | · | · | 0 | · | ·
NS(=O)(=O)c1ccc(NC(=S)NC(=O)c2sc3cc(F)ccc3c2Cl)cc1 | · | · | · | 4 | · | ·
CCOc1cc(/C=C2/SC(=S)N(C)C2=O)cc(Br)c1OCc1ccccc1Cl | · | · | · | 0 | · | ·
Cc1cc(=O)c2n(Cc3ccc(Cl)cc3)nc[n+]2[nH]1 | i | 3 | 0.9 | -4 | 49* | -2
O=C(N/N=C/c1cccs1)c1cc(-c2ccc3ccccc3c2)n[nH]1 | · | · | · | 99* | · | ·
Cc1cc(N2C(=O)NC(=O)/C(=C\c3ccc([N+](=O)[O-])o3)C2=O)ccc1Br | · | · | · | 104* | · | ·
O=C(OCC#CCSc1nnc(-c2ccccc2)o1)c1ccco1 | i | -8 | 0.9 | 8 | -4 | -15
Cc1cc(NC(=O)c2cc(Cl)ccc2Cl)no1 | i | -3 | 1 | 2 | 7 | -23
CCCCOC(=O)c1cccc(NC(=O)c2ccc(OC)cc2)c1 | · | · | · | 104* | · | ·
O=C(Nc1ccc(Br)cc1C(=O)O)c1cccc(N2C(=O)c3ccccc3C2=O)c1 | · | · | · | 102* | · | ·
COc1cc(Br)c(/C=C2\C(=O)N(c3ccc(S(N)(=O)=O)cc3)N=C2C)cc1OC | · | · | · | -2 | · | ·
Clc1ccc(-c2csc3nc4ccccc4n23)cc1 | · | · | · | -7 | · | ·
Cc1cc([N+](=O)[O-])ccc1NC(=O)C(C)Oc1ccccc1 (stereo not drawn) | · | · | · | 6 | · | ·
COC(=O)C1(S(=O)(=O)c2ccc(Cl)cc2)CCOCC1 | · | · | · | 6 | · | ·
COc1ccccc1NC(=O)c1cc2n(n1)C(C(F)(F)F)CC(c1ccc3c(c1)OCO3)N2 (stereo not drawn) | · | -4 | 0.8 | 3 | -2 | 15
O=C(/C=C/c1ccco1)NCCCNC(=O)/C=C/c1ccco1 | · | · | · | 46 | · | ·
O=C(Nc1ccc(Br)cc1C(=O)O)c1ccc2c(c1)C(=O)N(C1CCCCC1)C2=O | · | · | · | -1 | · | ·
COc1ccc(C(=O)Nc2ccc(Cl)c(-c3nc4ccccc4s3)c2)cc1[N+](=O)[O-] | · | · | · | 65* | · | ·
CCCOc1ccc(-c2cc(C(=O)NCCCN3CCOCC3)c3ccccc3n2)cc1 | · | · | · | 103* | · | ·
Cc1ccc(-n2nc3cc(C)c(NC(=O)c4cc([N+](=O)[O-])ccc4Br)cc3n2)cc1 | · | · | · | 1 | · | ·
COC(=O)C1=C(C)N=C2SCCC(=O)N2C1c1cccs1 (stereo not drawn) | i | 54* | 0.9 | 3 | 10 | 6
CC(C)(C)C(O)Cn1c(=N)n(Cc2ccccc2)c2ccccc21 (stereo not drawn) | · | · | · | 7 | · | ·
O=C(/N=C1\NC(=O)C(F)(C(F)(F)F)S1)NC1CCCCC1 (stereo not drawn) | i | 0 | 0.9 | 4 | 25* | 4
O=C(O)c1ccc(NC(=O)c2cc(NC(=O)c3ccc(C(=O)O)cc3)cc(C(=O)Nc3ccc([N+](=O)[O-])cc3)c2)cc1 | · | · | · | 101* | · | ·
O=S(=O)(c1ccc(Cl)cc1)N1CCN(Cc2cccc(F)c2)CC1 | · | · | · | 11 | · | ·
SMILES | BAP1 inh | Cdc25B block | TNAP act DEA | HePTP inhibitor | E coli RNAP | DUSP1 inh
CCOC(=O)c1ccc(-n2c(C)nc3ccccc3c2=O)cc1 | i | -1 | 0.9 | 4 | 1 | 5
CN(/N=C\c1ccco1)c1nc(-c2ccccc2)cc(-c2ccccc2)n1 | · | · | · | 14 | · | ·
Cc1ccc(OCCCCN2CCC(C)CC2)cc1C | · | · | · | 6 | · | ·
Cc1cc(C)[n+]2cc(Br)ccc2n1 | · | · | · | -3 | · | ·
C=CCn1c(SCC(=O)c2ccc(NS(=O)(=O)c3ccccc3)cc2)nnc1-c1cccs1 | · | -11 | 0.8 | 3 | 26* | 17
CC(=O)Nc1ccc(NS(=O)(=O)c2c(C)cc(C)cc2C)cc1 | · | · | · | 101* | · | ·
CCc1ccccc1N1C(=O)C2C(c3ccccc3Cl)OC3(C(=O)c4ccccc4C3=O)C2C1=O (stereo not drawn) | i | · | · | 104* | · | ·
O=C(CCCNS(=O)(=O)c1cccc2nsnc12)NCc1ccc(F)cc1 | i | -4 | 1 | 4 | 28* | 1
COc1ccc(-c2nnc(SCC(=O)Nc3ccccc3OC)o2)cc1 | i | -13 | 1 | 2 | -3 | 23
CN1C(=O)NC(=O)/C(=C/c2ccc(-c3ccc(Cl)c(Cl)c3)o2)C1=O | · | · | · | 13 | · | ·

Bioassay records deposited in PubChem BioAssay by several laboratories.
